In PubChem BioAssay one finds composite z-score and z-score data, which are given here for eight compounds.

Experiment [1] deals with Plasmodium falciparum Sir2 (PF13_0152, Sir2A). Nature of the experiment: pfSir2 binders on small-molecule microarrays, primary screen, biochemical, small-molecule microarray, 635 nm fluorescence (AID 1098).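 Note: score merges spot fluorescence intensity with its signal-to-noise ratio.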 Conditions: small-molecule microarray binding, fluorescence 635 nm; higher = more signal.
The nature of experiment [2]: small-molecule microarray binders of probe aDKK1, primary screen, biochemical, biotinylated probe, 635/667 nm fluorescence (AID 1099).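 Note: score merges 667nm spot fluorescence with signal to noise across triplicate slides.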 Conditions: higher = more signal.
A short description of experiment [3]: small-molecule microarray binders of probe aCHRDL2, primary screen, biochemical, biotinylated probe, 635/667 nm fluorescence (AID 1100). Conditions: higher = more signal.
Experiment [4] in a line: splicing luciferase reporter signal modulators, primary screen, spliceosome inhibition project, cell-based, HEK293, splice +/- reporter (AID 1101).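 Note: HEK293 cells carrying a splicing-competent luciferase reporter gene; test concentration not given here.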 Conditions: luminescence, 24 h, higher = more signal, called active from +8 up or from −8 down.
Experiment [5] has as its target Fibroblast growth factor 10 (Homo sapiens) (UniProt O15520). Description: FGF10 binders on small-molecule microarrays, primary screen, biochemical, small-molecule microarray, 635 nm fluorescence (AID 1102). Conditions: FGF10 binding, fluorescence 635 nm, higher = more signal.
Experiment [6] relates to glycogen synthase kinase-3 (GSK3A per assay name; protocol says GSK3B). Description: GSK3 binders on small-molecule microarrays, primary screen, biochemical, small-molecule microarray, 635 nm fluorescence, GSK3A (AID 1103). Note: the record names both GSK3A and GSK3B. Conditions: small-molecule microarray binding, fluorescence 635 nm; higher = more signal.
The target in experiment [7] is Epidermal growth factor receptor (Homo sapiens) (UniProt P00533). Description: EGFR binders on small-molecule microarrays, primary screen, biochemical, small-molecule microarray, 635 nm fluorescence (AID 1104).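 Note: score merges 667 nm emission intensity with spot signal to noise over triplicate slides.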 Conditions: EGFR binding, higher = more signal.
Sequence of Epidermal growth factor receptor (Homo sapiens) (P00533 whole entry, looked up): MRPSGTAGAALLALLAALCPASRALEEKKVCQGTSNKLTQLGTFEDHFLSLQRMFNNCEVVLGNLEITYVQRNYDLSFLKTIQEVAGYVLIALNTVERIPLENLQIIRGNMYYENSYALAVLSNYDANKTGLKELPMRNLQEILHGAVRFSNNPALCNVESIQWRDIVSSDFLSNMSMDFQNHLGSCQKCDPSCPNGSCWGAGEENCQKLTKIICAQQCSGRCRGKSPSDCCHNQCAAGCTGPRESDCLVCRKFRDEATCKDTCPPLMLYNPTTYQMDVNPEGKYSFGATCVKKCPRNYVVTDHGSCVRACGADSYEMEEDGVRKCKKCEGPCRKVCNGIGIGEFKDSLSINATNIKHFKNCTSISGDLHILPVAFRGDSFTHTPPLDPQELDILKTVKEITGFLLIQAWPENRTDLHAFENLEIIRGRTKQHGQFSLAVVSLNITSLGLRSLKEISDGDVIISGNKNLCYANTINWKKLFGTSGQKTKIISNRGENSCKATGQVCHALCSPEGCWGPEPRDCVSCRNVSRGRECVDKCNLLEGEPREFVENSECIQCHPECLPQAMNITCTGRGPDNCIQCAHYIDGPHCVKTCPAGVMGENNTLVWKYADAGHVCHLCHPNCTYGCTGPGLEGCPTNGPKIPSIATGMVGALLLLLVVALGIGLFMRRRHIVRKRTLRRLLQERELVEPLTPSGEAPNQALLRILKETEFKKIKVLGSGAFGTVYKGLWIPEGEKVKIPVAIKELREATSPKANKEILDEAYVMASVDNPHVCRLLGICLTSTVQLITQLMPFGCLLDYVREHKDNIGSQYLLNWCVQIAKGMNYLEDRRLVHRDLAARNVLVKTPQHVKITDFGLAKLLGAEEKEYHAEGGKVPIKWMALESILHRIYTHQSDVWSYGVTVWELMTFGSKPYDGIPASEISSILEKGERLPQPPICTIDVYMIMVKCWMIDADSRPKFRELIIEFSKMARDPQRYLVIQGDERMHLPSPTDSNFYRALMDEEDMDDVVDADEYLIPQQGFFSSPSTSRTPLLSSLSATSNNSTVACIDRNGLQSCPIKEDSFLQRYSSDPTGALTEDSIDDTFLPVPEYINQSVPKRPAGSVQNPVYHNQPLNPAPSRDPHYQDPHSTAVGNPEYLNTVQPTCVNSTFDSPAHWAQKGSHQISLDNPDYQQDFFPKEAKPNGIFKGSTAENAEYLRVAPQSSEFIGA
Experiment [8] deals with Follistatin-related protein 3 (Homo sapiens) (UniProt O95633). Nature of the experiment: FSTL3 binders on small-molecule microarrays, primary screen, biochemical, small-molecule microarray, 635 nm fluorescence (AID 1105).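 Note: score merges emission near 667 nm and signal to noise per printed spot across three slides.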 Conditions: FSTL3 binding, higher = more signal.
Sequence of Follistatin-related protein 3 (Homo sapiens) (O95633 whole entry, looked up): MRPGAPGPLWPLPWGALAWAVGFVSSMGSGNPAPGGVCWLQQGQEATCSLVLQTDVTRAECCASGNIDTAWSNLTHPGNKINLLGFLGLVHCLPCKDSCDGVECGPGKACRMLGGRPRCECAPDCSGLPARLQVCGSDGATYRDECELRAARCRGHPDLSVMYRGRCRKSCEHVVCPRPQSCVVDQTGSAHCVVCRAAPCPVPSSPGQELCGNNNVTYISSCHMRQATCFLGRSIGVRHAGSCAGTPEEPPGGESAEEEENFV
For experiment [9], the target named is Dickkopf-related protein 1 (Homo sapiens) (UniProt O94907). Nature of the experiment: DKK1 binders on small-molecule microarrays, primary screen, biochemical, small-molecule microarray, 635 nm fluorescence scan (AID 1106).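 Note: score merges emission near 667 nm with signal to noise over three replicate slides.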 Conditions: DKK1 binding, higher = more signal.
Sequence of Dickkopf-related protein 1 (Homo sapiens) (O94907 whole entry, looked up): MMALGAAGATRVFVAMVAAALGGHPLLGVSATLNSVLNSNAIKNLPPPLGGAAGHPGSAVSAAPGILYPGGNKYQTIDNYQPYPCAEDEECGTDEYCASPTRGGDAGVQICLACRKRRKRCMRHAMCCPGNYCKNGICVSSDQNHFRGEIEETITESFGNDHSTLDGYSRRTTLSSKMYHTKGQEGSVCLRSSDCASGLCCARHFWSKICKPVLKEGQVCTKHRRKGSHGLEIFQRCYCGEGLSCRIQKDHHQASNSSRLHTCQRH
Experiment [10] has as its system Inhibin beta A chain (activin A). Nature of the experiment: INHBA (activin A) binders on microarrays, primary screen, biochemical, small-molecule microarray, 635 nm fluorescence scan (AID 1107).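 Note: mouse activin A protein probed at 4.33 µg/mL on printed slides; score merges bound-protein fluorescence near 667 nm with spot signal-to-noise.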 Conditions: small-molecule microarray binding, higher = more signal.
In experiment [11] the test system is Human papillomavirus type 1a protein E7 (residues 44-93). Description: HPV1a E7 fragment binders on microarrays, primary screen, biochemical, small-molecule microarray, residues 44-93, 635 nm fluorescence (AID 1108).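 Note: E7 fragment applied at 1 µg/mL in TBST for 1 h at 4 C; score combines spot fluorescence with its signal to noise ratio.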 Conditions: small-molecule microarray binding, fluorescence 635 nm; higher = more signal.
Experiment [12] in a line: modulators of HCV replicon luciferase signal, primary screen, HCV replication inhibitor project, Huh7 cells, luciferase reporter (AID 1109).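 Note: huh7 hepatoma cells harbouring a luciferase neomycin HCV replicon reporter; luciferase luminescence as measure of HCV replicon replication; test concentration not given here.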 Conditions: 48 h, higher = more signal.
Experiment [13] addresses Left-right determination factor 2 (Homo sapiens) (UniProt O00292). Description: LEFTY2 binders on small-molecule microarrays, primary screen, biochemical, small-molecule microarray, 635 nm fluorescence scan (AID 1110). Conditions: LEFTY2 binding, higher = more signal.
For experiment [14], the target named is Calmodulin-1 (Homo sapiens) (UniProt P0DP23). Nature of the experiment: CALM1 binders on microarrays, EGTA buffer, profiling panel, biochemical, small-molecule microarray, Cy5-labelled CALM1 (AID 1111).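 Note: labelled calmodulin applied in Tris saline Tween buffer holding calcium plus EGTA and DTT.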 Conditions: Cy5-CALM1 binding fluorescence, higher = more signal.
The target is the same in experiment [15]. Description: calcium-bound CALM1 binders on microarrays, profiling panel, artefact control for SMM control-protein annotation, biochemical, small-molecule microarray, Cy5-labelled CALM1, plus calcium (AID 1112).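 Note: score merges spot fluorescence with signal to noise from triplicate slides.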 Conditions: Cy5-CALM1 binding fluorescence, higher = more signal.
A short description of experiment [16]: small-molecule microarray binders of probe aWnt5a, primary screen, biochemical, biotinylated probe, 635/667 nm fluorescence (AID 1113).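 Note: score merges 667 nm fluorescence intensity with signal-to-noise per printed feature.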 Conditions: higher = more signal.
Experiment [17] can be described thus: small-molecule microarray binders of probe aShh, primary screen, biochemical, biotinylated probe, 635/667 nm fluorescence (AID 1114).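 Note: probe is biotin-labelled aShh protein from a stem cell growth factor screen; measures binding of labelled protein to compounds printed on the slide; score merges feature fluorescence at 667 nm with signal-to-noise.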 Conditions: higher = more signal.
Experiment [18] in a line: small-molecule microarray binders of probe aNog, primary screen, biochemical, biotinylated probe, 635/667 nm fluorescence (AID 1115).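 Note: probe is biotinylated aNog protein used at 0.15 µg/mL for 1 h at 4 C; z-score combines 667 nm fluorescence of each spot with its signal to noise.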 Conditions: higher = more signal.
Experiment [19] has as its target Torsin-1A-interacting protein 1 (Homo sapiens) (UniProt Q5JTV8). Description: LAP1 binders from COS7 cell lysate, primary screen, small-molecule microarray, 635/667 nm fluorescence (AID 1116). Conditions: COS7-hLAP1 lysate binding, 635 nm fluorescence, higher = more signal.
Experiment [20] concerns the target Alpha-bungarotoxin (Bungarus multicinctus) (UniProt P60615). Description: alpha-bungarotoxin binders on microarray, profiling panel, artefact control for SMM control protein annotation, biochemical, small-molecule microarray, Alexa647 label, 635/667 nm fluorescence (AID 1117). Conditions: alpha-BTX-A647 binding fluorescence, higher = more signal.

Calls of active or inactive are those of the source.

Sequence of Alpha-bungarotoxin (Bungarus multicinctus) (P60615 whole entry, looked up): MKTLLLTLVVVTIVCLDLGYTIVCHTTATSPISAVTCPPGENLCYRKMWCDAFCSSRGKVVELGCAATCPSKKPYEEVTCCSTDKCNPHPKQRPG
Sequence of Torsin-1A-interacting protein 1 (Homo sapiens) (Q5JTV8 whole entry, looked up): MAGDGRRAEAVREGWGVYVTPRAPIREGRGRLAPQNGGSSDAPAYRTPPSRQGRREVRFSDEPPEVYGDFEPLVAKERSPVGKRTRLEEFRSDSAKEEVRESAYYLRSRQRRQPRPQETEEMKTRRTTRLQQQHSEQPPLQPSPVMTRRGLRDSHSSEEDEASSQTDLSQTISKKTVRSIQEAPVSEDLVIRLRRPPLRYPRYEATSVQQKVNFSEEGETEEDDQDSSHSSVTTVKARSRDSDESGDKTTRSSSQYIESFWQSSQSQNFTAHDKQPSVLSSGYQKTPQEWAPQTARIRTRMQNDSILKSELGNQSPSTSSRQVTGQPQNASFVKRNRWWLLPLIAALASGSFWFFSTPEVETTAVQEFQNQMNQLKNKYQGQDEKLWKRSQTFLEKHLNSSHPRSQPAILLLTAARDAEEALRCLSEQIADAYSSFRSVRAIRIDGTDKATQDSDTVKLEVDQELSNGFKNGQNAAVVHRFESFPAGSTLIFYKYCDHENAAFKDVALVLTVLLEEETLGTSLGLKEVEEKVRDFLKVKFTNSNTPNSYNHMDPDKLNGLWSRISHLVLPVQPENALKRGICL
Sequence of Left-right determination factor 2 (Homo sapiens) (O00292 whole entry, looked up): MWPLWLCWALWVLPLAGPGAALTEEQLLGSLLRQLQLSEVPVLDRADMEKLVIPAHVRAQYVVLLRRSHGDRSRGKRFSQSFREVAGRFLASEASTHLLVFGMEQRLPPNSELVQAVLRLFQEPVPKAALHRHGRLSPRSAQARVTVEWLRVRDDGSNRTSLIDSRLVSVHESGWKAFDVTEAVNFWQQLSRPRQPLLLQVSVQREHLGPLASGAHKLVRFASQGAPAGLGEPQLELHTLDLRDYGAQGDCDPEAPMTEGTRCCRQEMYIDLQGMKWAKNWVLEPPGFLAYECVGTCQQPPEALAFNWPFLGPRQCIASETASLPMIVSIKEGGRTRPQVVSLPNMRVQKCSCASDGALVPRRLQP
Sequence of Fibroblast growth factor 10 (Homo sapiens) (O15520 whole entry, looked up): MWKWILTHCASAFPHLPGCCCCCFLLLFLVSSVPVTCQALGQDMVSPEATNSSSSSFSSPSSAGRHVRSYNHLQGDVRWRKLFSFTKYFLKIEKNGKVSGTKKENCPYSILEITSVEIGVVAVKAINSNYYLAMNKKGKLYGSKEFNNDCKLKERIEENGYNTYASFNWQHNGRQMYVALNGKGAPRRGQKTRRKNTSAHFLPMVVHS

As for `C[C@H]1CC[C@@H](C(=O)O)N[C@@H]1c1ccc(C#Cc2ccccc2)cc1`, the composite z-score in experiment [1] was 0.194; in [2], 0.0274; in [3], -0.273; in experiment [5], 1.24; in experiment [6], 1.1; in experiment [7] it was 0.935. Moreover, the composite z-score in experiment [8] was 1.31; in [9] it was 1.07; in experiment [10], 1.01; in experiment [11] it was 0.942; in experiment [13] it was 0.753; in experiment [14], 0.119. Further, the composite z-score was -0.332 in experiment [15]; -0.0203 in experiment [16]; -0.154 in experiment [17]; -0.256 in experiment [18]; 0.666 in experiment [19]; 0.966 in [20]. For the same compound, the z-score is 0.29 (inactive) in experiment [4] and -4.69 in experiment [12].

`CCOC(=O)CCN1C(=O)[C@H]2[C@H]3[C@H](O)[C@H](O)CC(=O)[C@@H]3CC[C@H]2C1=O`: the composite z-score is 0.414 in [1]; -0.0674 in experiment [2]; -0.834 in [3]; 1.1 in [5]; 0.917 in experiment [6]; 0.591 in [7]. Moreover, the composite z-score in experiment [8] was 1.15; in [9], 0.935; in [10], -0.37; in experiment [11], 0.555; in experiment [13], 0.657; in experiment [14] it was 0.0068. The composite z-score in experiment [15] was -0.135; in experiment [16] it was -0.0924; in [17], -0.138; in experiment [18], -0.252; in experiment [19] it was 0.597; in experiment [20], 0.321. Besides, the figures for the z-score in experiment [4] and in experiment [12] were 0.283 (inactive) and -0.408, respectively.

Turning to `COC(=O)[C@H](C)NC(=O)CCC1CC(OC(=O)NCCc2ccc(F)cc2)CC2(CCCC(COC(=O)NCc3ccccc3)O2)O1` (stereo not given in full), the composite z-score was 0.768 in experiment [1]; -0.128 in experiment [2]; -0.37 in experiment [3]; 0.834 in [5]; 1.28 in experiment [6]; 0.462 in experiment [7]. Further, the composite z-score came to 1.29 in experiment [8]; 0.477 in experiment [9]; 0.0384 in [10]; 1.32 in experiment [11]; 0.816 in [13]; 0.516 in [14]. Moreover, the composite z-score in [15] is -0.796; in [16] it was -0.141; in experiment [17], -0.221; in experiment [18], -0.384; in experiment [19], 0.708; in experiment [20], 0.574. For the same compound, the z-score in experiment [4] is -0.114 (inactive); in experiment [12], -1.18.

On to `O=C1[C@H]2[C@H]3[C@H](O)[C@H](O)CC(=NOC[C@@H](O)COCc4ccco4)[C@@H]3CC[C@H]2C(=O)N1C1CCCCC1`, for which the composite z-score in experiment [1] is 0.225; in [2] it was -0.401; in [3], -1.26; in experiment [5], -0.102; in experiment [6], 1.04; in [7], 0.783. Besides, the composite z-score in experiment [8] is 1.36; in [9] it was 1.46; in experiment [10], 1.23; in experiment [11], 0.814; in experiment [13], 0.72; in experiment [14], -0.608. The composite z-score in [15] was -1.66; in [16], -0.124; in experiment [17], -0.206; in [18], -0.5; in experiment [19] it was 0.289; in [20] it was -0.0636. The z-score in experiment [4] is 0.76 (inactive); in experiment [12] it was -0.337.

In the case of `CCOC(=O)[C@H](CC(C)C)NC(=O)CCC1CC(OC(=O)NCc2ccc3c(c2)OCO3)CC2(CCCC(COC(=O)NCCC(C)C)O2)O1` (stereo not given in full), the composite z-score was 0.0402 in experiment [1]; -0.494 in [2]; -0.36 in experiment [3]; 0.136 in [5]; -0.322 in experiment [6]; 0.0946 in experiment [7]. Besides, the composite z-score in experiment [8] is 0.115; in [9] it was 0.0586; in experiment [10] it was 0.16; in experiment [11] it was -0.527; in [13], 0.0162; in experiment [14] it was -0.344. Further, the composite z-score was -0.365 in experiment [15]; -0.184 in experiment [16]; -0.283 in [17]; -0.295 in experiment [18]; 0.0461 in [19]; 0.0789 in experiment [20]. The z-score in experiment [4] was -0.748 (inactive); in experiment [12] it was 0.752.

With `CC(C)[C@@H](OCc1ccccc1)[C@H](C)C=NO[C@H](C)c1cn([C@@H]2COC[C@H]2O)nn1`, the composite z-score in experiment [1] was 0.385; in experiment [2] it was -0.492; in experiment [3], -0.511; in experiment [5], 0.457; in experiment [6], 1.08; in experiment [7], 0.556. Further, the composite z-score in experiment [8] was 0.448; in [9], 0.0939; in [10], -1.31; in experiment [11], 1.27; in experiment [13], 0.542; in experiment [14], -0.219. The composite z-score is -0.407 in experiment [15]; -0.0832 in [16]; -0.206 in experiment [17]; -0.198 in experiment [18]; 0.296 in experiment [19]; 0.586 in [20]. Further, the z-score is 0.0201 (inactive) in experiment [4] and -1.16 in [12].

In the case of `CCOC(=O)[C@H](Cc1ccccc1)NC(=O)CCC1CC(OC(=O)NCc2ccc3c(c2)OCO3)CC2(CCCC(COC(=O)NCCCN3CCCC3=O)O2)O1` (stereo not given in full), the composite z-score in experiment [1] is 0.465; in experiment [2], -0.505; in experiment [3], -0.431; in experiment [5] it was 0.573; in experiment [6], 0.852; in [7], 0.494. Besides, the composite z-score came out at 0.645 in experiment [8]; 0.543 in experiment [9]; 0.312 in experiment [10]; 1.35 in experiment [11]; 0.56 in experiment [13]; 0.972 in experiment [14]. Moreover, the composite z-score in experiment [15] was 0.356; in [16], -0.0607; in experiment [17], -0.229; in experiment [18], -0.0604; in [19] it was 0.799; in [20], 0.426. The z-score in [4] is -0.199 (inactive); in [12], -1.93.

With `O=C(NCCC[N+]1=CC=NC1c1ccccc1)N1CCCc2nc(-c3ccc(Br)cc3)ccc21` (stereo not given), the composite z-score in [1] was 1.02; in experiment [2] it was -0.128; in experiment [3] it was -0.346; in [5] it was 0.0448; in [6] it was 0.212; in [7], 0.221. Besides, the composite z-score was -0.0767 in experiment [8]; 0.42 in experiment [9]; 0.435 in experiment [10]; 0.107 in experiment [11]; 0.498 in experiment [13]; 0.626 in experiment [14]. The composite z-score in [15] was 0.0894; in experiment [16] it was -0.0145; in experiment [17], 0.0141; in experiment [18], 0.0481; in experiment [19], 0.0439; in [20], -0.436. The values for the z-score in [4] and in experiment [12] were -0.106 (inactive) and -3.49, respectively.
